Source: PubChem
NPC1 promoter act: NPC1 promoter activation; Huh7 NPC1 promoter luciferase reporter, 24 h; Potency, µM (highest dose often 9.22 µM), for inactives: at the highest dose activation, most hits filed as activators; actives 2.4% (n = 320,000); further: % of control where 0% means no effect; nearly all actives have a fitted effect of over 60% in size
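Huh7 cells stably carrying NPC1 promoter–luciferase, plated in Opti-MEM with 10% FBS for 2 h, were exposed to compound in DMSO for 24 h at 37 °C; luciferase reagent was added for 10 min and luminescence read.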
SMN2 splice up: SMN2 splice variant enhancement | AID 1458 | HEK293 SMN2-luciferase splicing reporter, luminescence, 30-36 h | Potency, µM (doses to about 46.1 µM), inactives show top-dose activity change, positive = activation, most hits filed as activators | actives 2.8% (n = 210,000); further: % of control where 0% means no effect; nearly all actives have a fitted effect of over 55% in size
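qHTS luciferase splicing reporter: luminescence rises when SMN2 exon 7 is included in transfected HEK293 cells. Compound exposure lasted 30-36 h at 37C, with 4.5 mM final sodium butyrate as control, followed by a ONE-Glo read.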
FLuc modulator: firefly luciferase modulation, counter-screen for miR-21 project. P08659. purified FLuc, Km substrates, luminescence inhibition. Potency, µM (top dose mostly 57.5 µM), without a hit: at the highest dose activity change, negative = inhibition, most hits filed as inhibitors. actives 6.9% (n = 360,000). AID 588342;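 further: plate controls were vehicle for no effect and reference inhibitor for full effect; nearly all actives have a fitted effect of over 55% in size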
Target sequence (P08659 whole entry, looked up): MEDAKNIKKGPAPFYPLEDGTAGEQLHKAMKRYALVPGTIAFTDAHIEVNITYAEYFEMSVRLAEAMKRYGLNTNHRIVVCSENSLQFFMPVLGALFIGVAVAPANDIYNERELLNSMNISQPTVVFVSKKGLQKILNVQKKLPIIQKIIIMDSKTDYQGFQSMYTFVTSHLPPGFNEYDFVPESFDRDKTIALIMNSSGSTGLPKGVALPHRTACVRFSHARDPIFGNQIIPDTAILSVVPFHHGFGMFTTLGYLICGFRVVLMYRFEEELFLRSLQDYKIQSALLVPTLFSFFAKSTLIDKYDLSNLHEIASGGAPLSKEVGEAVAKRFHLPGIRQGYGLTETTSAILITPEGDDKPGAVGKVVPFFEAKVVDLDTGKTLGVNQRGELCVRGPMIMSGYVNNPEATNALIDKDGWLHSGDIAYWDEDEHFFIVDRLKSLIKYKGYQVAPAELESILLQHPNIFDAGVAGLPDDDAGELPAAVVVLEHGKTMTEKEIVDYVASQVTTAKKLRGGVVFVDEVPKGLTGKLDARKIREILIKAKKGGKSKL
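Biochemical qHTS of compounds, final roughly 60 µM downward over six points, against 10 nM purified firefly luciferase using Km concentrations of substrates (10 uM D-luciferin, 10 uM ATP) in Tris acetate pH 7.5 buffer; luminescence output.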
Rab9 prom act: activates the Rab9 promoter | Huh7 Rab9 promoter-luciferase reporter, luminescence, 24 h | Potency, µM (top dose mostly 9.22 µM), without a hit: at the top dose activation, negative = inhibition, hits mostly activators | actives 2.8% (n = 320,000); further: % of control where 0% means no effect; nearly all actives have a fitted effect of over 60% in size
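Rab9 promoter-driven luciferase in stably transfected Huh7 cells; 1500 cells/well rested 2 h, exposed to compound in DMSO for 24 h at 37 °C, 5% CO2. Luminescence read 10 min after adding luciferase reagent at ambient temperature.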
Luc counter: Kinase-Glo luciferase inhibition (counter-screen); Kinase-Glo luciferase, ATP luminescence, 8 min; Potency, µM (series often up to 38.3 µM), for inactives: top-dose activity change, negative = inhibition, actives largely listed as inhibitors; actives 0.28% (n = 200,000); further: on the % scale 0 is the no-effect control and ±100 the full control effect; nearly all actives have a fitted effect of over 60% in size
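Light output from Kinase-Glo luciferase with luciferin and 10 uM ATP in 50 mM imidazole pH 7.2, KCl, MgCl2, Tween 20, BSA; compound pin-delivered, 8-min ambient incubation, then luminescence read.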
ELG1 genotoxic: genotoxicity induction in ELG1-luciferase HEK293T cells; Potency, µM (top dose mostly 46 µM), without a hit: at the top dose activity change, positive = activation, usual class: activators; actives 1.3% (n = 330,000); HEK293T ELG1-luciferase reporter, luminescence, 16 h; further: % of control where 0% means no effect; nearly all actives have a fitted effect of over 60% in size
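Genotoxic stress is detected as increased luminescence from luciferase-tagged ELG1 in HEK293T cells, measured with ONE-Glo after a 16 hr treatment at 37 °C.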
The depositor's hits bear a star; ? = inconclusive; nt = no result given; ! = not confirmed by another sample; [ ] = remark or other dose. An excerpt weighted towards active compounds, which were near 7.5% of everything screened. The call rests on the fitted dose curve; in most records, active means well fitted curve in the direction sought with a large enough effect; inconclusive means small, poorly fitted or top-dose-only effect, or another doubt; inactive means no such curve, though single readings can be large; an effect the other way counts as inactive or inconclusive. Potency means the concentration at half of the fitted maximal effect.

SMILES | NPC1 promoter act | SMN2 splice up | FLuc modulator | Rab9 prom act | Luc counter | ELG1 genotoxic
COc1cc2ccccc2cc1C(=O)Nc1cccnc1 | ? | 13µM* | 11µM* | ? | 1% | 8.2µM*
COc1cc(-c2ccc(N=Nc3ccc4c(S(=O)(=O)O)cc(S(=O)(=O)O)c(N)c4c3O)c(OC)c2)ccc1N=Nc1ccc2c(S(=O)(=O)O)cc(S(=O)(=O)O)c(N)c2c1O | nt | -12%[20.6 µM] | nt | nt | 10µM*! | nt
O=C(N/N=C/c1ccccn1)c1ccc(Cl)cc1 | ? | nt | 8.5µM* | 3.2µM* | nt | 18µM*
O=C1NC(Cc2ccccc2)c2nc3cc(F)ccc3c(=O)n2-c2ccccc21 (configuration not stated) | nt | nt | nt | nt | nt | 3%
COc1cc(/C=N/Nc2ccccn2)cc(OC)c1O | -6% | 19% | 12µM* | 4% | -7% | -9%
Cc1ccc(C(=O)NCc2ccc(F)cc2)cc1NC(=O)c1nsc2ccccc12 | nt | nt | -18% | nt | nt | nt
Cc1nn(CC(=O)N(C)C2(C#N)CCCCC2)c(C)c1[N+](=O)[O-] | -3% | nt | 1% | 1% | nt | 6%
Nc1nc(-c2ccc(NC(=O)c3ccco3)cc2)cs1 | 0.71µM* | nt | 0.67µM* | 0.79µM* | nt | ?
Cc1sc(NC(=O)/C=C/c2ccc(C(C)C)cc2)c(C#N)c1C | -4% | -5% | -5% | 2% | 0% | 5%
O=C(COC(=O)C1CC1)c1c[nH]c2ccccc12 | ? | ? | 12µM* | ? | -7% | ?
COc1ccc(/C=C/C(=O)NC(=S)Nc2ccccc2)cc1OC | -2% | nt | -8% | -4% | nt | ?
COc1ccccc1C(=O)Nc1ccccc1SC(=O)c1ccccc1OC | ? | nt | 5.4µM* | ? | nt | 12µM*
C(=N\N1CCN(c2ccccn2)CC1)/c1ccccn1 | 22% | nt | 17µM* | ? | nt | ?
OCc1ccc(-c2ccc(-c3ccc(CO)s3)o2)s1 | nt | nt | nt | nt | 2%[39.9 µM] | nt
CCN1C/C(=C/c2ccc(OC)c(O)c2)C(=O)/C(=C/c2ccc(OC)c(O)c2)C1 | -45% | -105% | 4% | -44% | -1% | -21%
Cc1cc2nc(C)c(=O)n(C)c2cc1C | -2% | ? | 1% | -3% | -1% | 3%
COc1cccc(NC(=O)c2sc(NC(=O)c3ccncc3)nc2C)c1 | -2% | nt | 19µM* | 0% | nt | -4%
C/C(=N\NC(=O)c1nnn(-c2nonc2N)c1C(C)C)c1cc(C)sc1C | -1% | nt | 17µM* | -5% | nt | -2%
C=C1C=C(C(F)F)n2ncc(C(=O)NCCc3ccccc3Cl)c2N1 | nt | nt | 12% | nt | nt | nt
CC(=O)N1CCN(c2ccc(NC(=O)c3ccccc3Cl)cc2)CC1 | 1% | nt | -4% | 2% | nt | 1%
COc1cccc(NC(=O)CN(C)C(=O)c2cc(-c3cccc(Br)c3)nc3ccccc23)c1 | 1% | nt | ? | 2% | nt | -25%
CSc1ccc(CCNC(=O)C2CCCN(S(=O)(=O)N(C)c3ccc(F)cc3)C2)cc1 (configuration not stated) | nt | nt | -15% | nt | nt | nt
COc1ccc(-c2cc(C(=O)Nc3ccc(S(=O)(=O)Nc4onc(C)c4C)cc3)c3ccccc3n2)cc1OC | 8% | nt | 13µM* | 9% | nt | 2%
CCOC(=O)C1CCN(CC(=O)Nc2cc(S(=O)(=O)N3CCCCC3)ccc2Cl)CC1 | -6% | nt | 3% | -10% | nt | -5%
Cc1c(NS(=O)(=O)c2cc(C(=O)NCC3CCCO3)cc(Cl)c2Cl)c(=O)n(-c2ccccc2)n1C (configuration not stated) | 2% | nt | 3% | -3% | nt | 9%
SMILES | NPC1 promoter act | SMN2 splice up | FLuc modulator | Rab9 prom act | Luc counter | ELG1 genotoxic
CC(C)Oc1ccc(C(=O)NC2=NCCS2)cc1 | 0.71µM* | 2.5µM* | 6µM* | 0.45µM* | -5% | ?
CC(C)(C)c1ccc(-c2nc(C#N)c(N3CCC(C(N)=O)CC3)o2)cc1 | -1% | nt | 21µM* | 0% | nt | 1%
Cc1ccc(/C=C2\SC(=S)N(CCC(=O)NCCCN3CCOCC3)C2=O)cc1 | -2% | nt | ? | -2% | nt | -8%
COc1ccc(C(=O)Nc2cc(OCc3ccccc3)c(Cl)cc2Cl)cc1 | -3% | -15% | 1% | 0% | -1% | -3%
Cc1cccc(Oc2ccc(NC(=O)c3ccccc3C(=O)O)cc2)c1 | 2% | nt | 21µM* | -5% | nt | 5%
CC(Cl)c1cc(-c2ncc(C(F)(F)F)cc2Cl)no1 (configuration not stated) | -2% | 7% | ? | 2% | 0% | 7%
Cc1ccc(C(=O)Nc2ccsc2C(=O)O)cc1 | 0.71µM* | nt | 2.7µM* | 0.45µM* | nt | 23µM*
Cc1ccc(Cn2nc(C)c(C(=O)NCC(c3cccs3)N3CCOCC3)c2Cl)cc1 (configuration not stated) | -3% | nt | -1% | -10% | nt | -38%
O=C(Nc1ccc(N2CCCC2)cc1)c1ccc(Br)cc1 | 18% | nt | ? | 24% | nt | 10%
Cc1ccc(/C=C2\CCC(C3CCCC3)C2=O)cc1 (configuration not stated) | 3.2µM* | 22µM* | 0.48µM* | 3.5µM* | -7% | 9.2µM*
COc1ccc(-c2cc(-c3ccccc3)nc(Cl)n2)cc1OC | -14% | nt | ? | 0% | nt | -5%
O=C(NCC(=O)N1CCN(c2ccccc2O)CC1)c1ccc(Br)o1 | -2% | nt | -4% | 0% | nt | 1%
c1ccc(C[n+]2cccc(-c3cc4ccccc4[nH]3)c2)cc1 | nt | -13%[9.22 µM] | nt | nt | -3%[7.66 µM] | nt
Cc1csc2nc(CCNS(=O)(=O)c3cccs3)cn12 | ? | 15% | 24µM* | ? | -8% | 21µM*
O=C(N/N=C/c1c(F)c(F)c(F)c(F)c1F)c1cc(-c2ccccc2)nc2ccccc12 | 1% | nt | -3% | 12% | nt | -3%
Cc1c(Cl)cccc1NC(=O)Cn1c(=O)nc(-c2ccccc2)c2ccccc21 | nt | nt | 2% | nt | nt | nt
CCn1c2ccccc2c2cc(NC(=O)N3CCOCC3)ccc21 | ? | ? | 3%[2.3 µM] | 3.5µM* | -1% | ?
O=C(C1CCCN(S(=O)(=O)c2cccs2)C1)N1CCN(c2ccccc2F)CC1 (configuration not stated) | nt | -29% | 7% | nt | nt | nt
COc1ccc(/C=C/C(=O)NC2=NCCS2)cc1OC | 2.8µM* | ? | -11% | 4µM* | 3% | ?
Cc1cc(NCCN2CCOCC2)n2ncc(-c3ccccc3)c2n1 | 0.71µM* | 14µM* | 7.6µM* | 1.6µM* | 10% | 8.2µM*
